Laboratory results published in the supplement of paper PMC10849652.
Targets with a hit are over-represented here; the source holds about 7,900 in all. About 0.6% of all pairs of compound and target were hits.

Assays:
Test in all cases: log2 fold change, soluble protein after heating vs DMSO (PISA); higher = thermal stabilisation; K562 cells, 10 uM, 30 min; active = over 0.2 and 3.5 SD of the protein, either way, in both replicates (recomputed)
[1] = compound: C1=CC=C(C=C1)[C@H](COC2=CC3=C(C=C2)NC(=O)N3)NC(=O)C4=CC=CN(C4=O)CC5=CC(=C(C=C5)F)F
Outline: (§1)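 K562 cells at 2×10^6 cells/mL were exposed to 10 μM compound for 30 min, then aliquots were heated for 3 min across 48°C-58°C, pooled, and extracted in PBS containing 0.5% NP-40 at 4°C. The supernatant after 21,000xg for 90 min was taken as soluble protein and measured by TMTpro 16plex LC-MS/MS with channel sums equalised. Thermal stability is reported relative to control samples, with values from duplicates. Fold changes are given on a log2 scale.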

[2] = compound: CC1=C(SC2=C1C(=N[C@H](C3=NN=C(N32)C)CC(=O)N)C4=CC=C(C=C4)Cl)C
Outline: as §1

[3] = compound: CC1=C2C(=CC=C1)N=C(N(C2=O)C3=CC=CC=C3C)CN4C=NC5=C(N=CN=C54)N
Outline: as §1

[4] = compound: Cc1sc2c(c1C)C(c1ccc(Cl)cc1)=N[C@@H](CC(=O)OC(C)(C)C)c1nnc(C)n1-2
Outline: as §1

[5] = compound: c1ccc([C@@H]2C[C@H]2NC2CCNCC2)cc1
Outline: as §1

Measured: log2 fold change

MORC3 (UniProt Q14149)
UniProt Q14149, sequence (Q14149 whole entry, looked up): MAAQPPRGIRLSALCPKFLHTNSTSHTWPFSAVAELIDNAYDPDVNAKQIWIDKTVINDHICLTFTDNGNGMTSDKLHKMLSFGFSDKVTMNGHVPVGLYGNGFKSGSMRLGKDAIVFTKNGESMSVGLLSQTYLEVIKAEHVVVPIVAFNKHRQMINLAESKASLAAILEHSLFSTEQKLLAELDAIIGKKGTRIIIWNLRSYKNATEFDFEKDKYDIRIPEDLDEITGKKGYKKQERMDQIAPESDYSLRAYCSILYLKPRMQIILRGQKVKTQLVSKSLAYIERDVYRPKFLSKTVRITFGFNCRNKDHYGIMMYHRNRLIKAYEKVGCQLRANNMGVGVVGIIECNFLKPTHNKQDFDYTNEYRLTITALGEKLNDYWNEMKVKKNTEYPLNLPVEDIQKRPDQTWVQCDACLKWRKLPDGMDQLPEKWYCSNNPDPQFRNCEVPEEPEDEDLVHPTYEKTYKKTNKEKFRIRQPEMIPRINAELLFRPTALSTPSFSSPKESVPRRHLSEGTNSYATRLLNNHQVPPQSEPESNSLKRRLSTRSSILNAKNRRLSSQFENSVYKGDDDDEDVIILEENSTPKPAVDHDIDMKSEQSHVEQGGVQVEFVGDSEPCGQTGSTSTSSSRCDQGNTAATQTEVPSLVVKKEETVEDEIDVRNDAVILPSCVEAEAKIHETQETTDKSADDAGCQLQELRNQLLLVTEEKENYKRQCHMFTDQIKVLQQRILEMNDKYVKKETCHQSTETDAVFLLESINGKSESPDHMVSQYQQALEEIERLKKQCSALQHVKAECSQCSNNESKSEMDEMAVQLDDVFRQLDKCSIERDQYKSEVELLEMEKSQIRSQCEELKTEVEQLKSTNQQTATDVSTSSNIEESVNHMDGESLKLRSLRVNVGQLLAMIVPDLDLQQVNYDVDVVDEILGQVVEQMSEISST
inactive: [1] -0.043 | [2] 0.014 | [3] 0.132 | [4] 0.017 | [5] 0.062

NSMCE4A (UniProt Q9NXX6)
UniProt Q9NXX6, sequence (Q9NXX6 whole entry, looked up): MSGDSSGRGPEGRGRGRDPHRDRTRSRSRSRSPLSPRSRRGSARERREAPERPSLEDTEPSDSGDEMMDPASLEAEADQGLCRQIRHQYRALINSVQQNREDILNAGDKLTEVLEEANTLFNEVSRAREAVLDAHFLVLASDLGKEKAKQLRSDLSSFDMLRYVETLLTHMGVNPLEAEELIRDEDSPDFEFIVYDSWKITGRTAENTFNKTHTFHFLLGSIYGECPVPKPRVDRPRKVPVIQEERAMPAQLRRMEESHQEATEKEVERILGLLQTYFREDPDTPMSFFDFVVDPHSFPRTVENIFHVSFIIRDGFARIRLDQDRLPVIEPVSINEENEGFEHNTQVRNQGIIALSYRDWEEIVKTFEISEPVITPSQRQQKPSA
inactive: [1] 0.123 | [2] 0.03 | [3] -0.088 | [4] -0.037 | [5] -0.014

NDUFS8 (UniProt O00217)
UniProt O00217, sequence (O00217 whole entry, looked up): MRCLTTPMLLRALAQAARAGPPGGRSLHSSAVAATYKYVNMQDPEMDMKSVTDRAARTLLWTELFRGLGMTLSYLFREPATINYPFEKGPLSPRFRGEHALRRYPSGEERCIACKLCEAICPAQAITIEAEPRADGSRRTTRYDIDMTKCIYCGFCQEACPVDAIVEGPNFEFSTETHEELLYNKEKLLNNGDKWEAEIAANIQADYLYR
inactive: [1] -0.049 | [2] 0.1 | [3] 0.082 | [4] -0.023 | [5] -0.02

NPC1 (UniProt O15118)
UniProt O15118, sequence (O15118 whole entry, looked up): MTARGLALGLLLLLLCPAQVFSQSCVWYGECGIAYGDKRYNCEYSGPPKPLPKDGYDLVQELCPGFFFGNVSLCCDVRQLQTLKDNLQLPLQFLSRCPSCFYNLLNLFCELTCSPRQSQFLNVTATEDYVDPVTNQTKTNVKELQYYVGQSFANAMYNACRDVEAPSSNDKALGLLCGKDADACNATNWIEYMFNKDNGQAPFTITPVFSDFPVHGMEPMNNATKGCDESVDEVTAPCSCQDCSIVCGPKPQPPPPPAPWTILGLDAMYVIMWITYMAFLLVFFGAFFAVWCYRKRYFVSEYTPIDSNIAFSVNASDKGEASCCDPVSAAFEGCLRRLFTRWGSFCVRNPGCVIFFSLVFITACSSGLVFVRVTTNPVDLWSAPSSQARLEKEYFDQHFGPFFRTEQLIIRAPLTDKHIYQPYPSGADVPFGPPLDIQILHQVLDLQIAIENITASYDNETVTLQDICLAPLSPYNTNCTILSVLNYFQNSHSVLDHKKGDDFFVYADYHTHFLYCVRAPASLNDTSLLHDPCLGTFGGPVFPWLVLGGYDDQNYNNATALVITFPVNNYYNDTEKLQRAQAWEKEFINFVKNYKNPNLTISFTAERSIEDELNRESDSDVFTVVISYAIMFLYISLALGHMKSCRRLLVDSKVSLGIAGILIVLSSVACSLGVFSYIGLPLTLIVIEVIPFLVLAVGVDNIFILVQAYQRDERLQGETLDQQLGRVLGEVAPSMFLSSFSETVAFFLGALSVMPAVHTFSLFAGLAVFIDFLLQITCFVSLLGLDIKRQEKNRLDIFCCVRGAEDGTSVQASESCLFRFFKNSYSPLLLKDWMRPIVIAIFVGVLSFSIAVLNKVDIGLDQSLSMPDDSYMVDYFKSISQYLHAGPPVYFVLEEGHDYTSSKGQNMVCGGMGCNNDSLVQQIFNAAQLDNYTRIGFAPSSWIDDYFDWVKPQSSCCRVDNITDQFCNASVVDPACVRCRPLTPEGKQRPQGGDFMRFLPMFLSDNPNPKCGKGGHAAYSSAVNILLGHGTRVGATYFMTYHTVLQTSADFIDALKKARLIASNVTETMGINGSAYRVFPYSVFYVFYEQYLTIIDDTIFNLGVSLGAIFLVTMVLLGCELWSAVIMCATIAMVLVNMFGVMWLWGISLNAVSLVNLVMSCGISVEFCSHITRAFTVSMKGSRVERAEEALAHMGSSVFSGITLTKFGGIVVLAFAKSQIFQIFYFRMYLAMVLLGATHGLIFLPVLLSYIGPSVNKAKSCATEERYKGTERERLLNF
inactive: [1] -0.034 | [2] -0.038 | [3] -0.017 | [4] 0.009 | [5] 0.049

OPA1 isoform 2 (UniProt O60313)
UniProt O60313, sequence (O60313 whole entry, looked up): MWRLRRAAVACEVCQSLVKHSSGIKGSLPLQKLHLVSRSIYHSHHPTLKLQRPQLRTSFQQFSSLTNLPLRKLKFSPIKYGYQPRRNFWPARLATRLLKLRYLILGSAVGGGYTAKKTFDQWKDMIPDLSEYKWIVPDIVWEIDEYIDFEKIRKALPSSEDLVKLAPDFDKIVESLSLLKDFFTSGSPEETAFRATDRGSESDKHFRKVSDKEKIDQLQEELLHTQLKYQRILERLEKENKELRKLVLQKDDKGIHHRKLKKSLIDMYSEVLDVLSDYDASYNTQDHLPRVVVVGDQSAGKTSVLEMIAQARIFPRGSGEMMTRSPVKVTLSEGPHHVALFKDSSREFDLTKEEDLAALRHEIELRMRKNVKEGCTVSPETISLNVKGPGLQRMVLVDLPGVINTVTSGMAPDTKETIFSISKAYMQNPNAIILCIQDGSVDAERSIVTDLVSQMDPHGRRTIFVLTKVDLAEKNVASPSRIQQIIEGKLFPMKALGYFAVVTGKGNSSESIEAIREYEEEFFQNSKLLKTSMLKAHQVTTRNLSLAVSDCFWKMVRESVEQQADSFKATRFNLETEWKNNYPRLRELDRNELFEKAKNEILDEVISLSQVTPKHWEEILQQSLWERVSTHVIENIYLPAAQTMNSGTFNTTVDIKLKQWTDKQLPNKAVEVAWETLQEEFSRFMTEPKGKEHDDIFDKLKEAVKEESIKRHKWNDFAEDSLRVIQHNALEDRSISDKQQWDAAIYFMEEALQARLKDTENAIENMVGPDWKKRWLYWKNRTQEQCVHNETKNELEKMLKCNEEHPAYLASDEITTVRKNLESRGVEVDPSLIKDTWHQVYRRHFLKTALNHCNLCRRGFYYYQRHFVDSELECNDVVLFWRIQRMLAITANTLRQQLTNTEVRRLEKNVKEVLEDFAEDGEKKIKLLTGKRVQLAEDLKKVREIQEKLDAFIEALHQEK
inactive: [1] -0.054 | [2] 0.028 | [3] 0.021 | [4] -0.03 | [5] -0.037

MRPS10 (UniProt P82664)
inactive: [1] -0.019 | [2] -0.102 | [3] 0.065 | [4] 0.132 | [5] 0.025

PAFAH2 (UniProt Q99487)
inactive: [1] -0.191 | [2] 0.016 | [3] 0.066 | [4] -0.117 | [5] -0.141

MRPS2 (UniProt Q9Y399)
inactive: [1] -0.084 | [2] 0.147 | [3] -0.042 | [4] 0.079 | [5] 0.003

NUCKS1 (UniProt Q9H1E3)
inactive: [1] 0.044 | [2] -0.053 | [3] 0.032 | [4] -0.029 | [5] -0.007

MT-ND2 (UniProt P03891)
UniProt P03891, sequence (P03891 whole entry, looked up): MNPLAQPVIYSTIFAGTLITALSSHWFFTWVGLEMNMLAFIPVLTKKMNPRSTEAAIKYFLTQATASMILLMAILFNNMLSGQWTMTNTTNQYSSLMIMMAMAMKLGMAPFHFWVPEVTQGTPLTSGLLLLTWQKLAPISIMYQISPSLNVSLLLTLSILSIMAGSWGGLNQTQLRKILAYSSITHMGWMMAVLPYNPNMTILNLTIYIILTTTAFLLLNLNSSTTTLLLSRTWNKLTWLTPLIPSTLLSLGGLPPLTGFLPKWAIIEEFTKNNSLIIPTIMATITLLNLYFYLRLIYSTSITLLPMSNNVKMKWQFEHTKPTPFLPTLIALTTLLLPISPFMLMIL
inactive: [1] 0.023 | [2] 0.123 | [3] -0.118 | [4] -0.03 | [5] -0.003

NDUFB10 (UniProt O96000)
inactive: [1] 0.048 | [2] 0.009 | [3] 0.06 | [4] -0.031 | [5] 0.002

NOB1 (UniProt Q9ULX3)
inactive: [1] -0.048 | [2] -0.033 | [3] 0.048 | [4] 0.067 | [5] -0.06

MRPS21 (UniProt P82921)
inactive: [1] -0.238 | [2] 0.032 | [3] 0.013 | [4] 0.116 | [5] -0.016

NFYB (UniProt P25208)
inactive: [1] -0.015 | [2] -0.119 | [3] -0.165 | [4] -0.048 | [5] 0.057

PAK1 isoform 2 (UniProt Q13153)
inactive: [1] -0.152 | [2] 0.097 | [3] -0.113 | [4] -0.02 | [5] -0.092

MRPS33 (UniProt Q9Y291)
inactive: [1] 0.005 | [2] -0.057 | [3] -0.114 | [4] 0.098 | [5] -0.002

MTOR (UniProt P42345)
inactive: [1] -0.044 | [2] 0.021 | [3] 0.092 | [4] -0.001 | [5] -0.028

NUP107 (UniProt P57740)
inactive: [1] -0.02 | [2] -0.043 | [3] 0.051 | [4] 0.052 | [5] 0.025

MRPS6 (UniProt P82932)
inactive: [1] -0.084 | [2] 0.012 | [3] 0.052 | [4] 0.052 | [5] -0.022

NNT (UniProt Q13423)
inactive: [1] -0.014 | [2] 0.091 | [3] 0.044 | [4] -0.028 | [5] 0

NMRAL1 (UniProt Q9HBL8)
inactive: [1] -0.12 | [2] -0.017 | [3] 0.025 | [4] -0.139 | [5] -0.094

NOL11 (UniProt Q9H8H0)
inactive: [1] 0.007 | [2] 0 | [3] -0.008 | [4] -0.014 | [5] 0.025

NFATC2 (UniProt Q13469)
UniProt Q13469, sequence (Q13469 whole entry, looked up): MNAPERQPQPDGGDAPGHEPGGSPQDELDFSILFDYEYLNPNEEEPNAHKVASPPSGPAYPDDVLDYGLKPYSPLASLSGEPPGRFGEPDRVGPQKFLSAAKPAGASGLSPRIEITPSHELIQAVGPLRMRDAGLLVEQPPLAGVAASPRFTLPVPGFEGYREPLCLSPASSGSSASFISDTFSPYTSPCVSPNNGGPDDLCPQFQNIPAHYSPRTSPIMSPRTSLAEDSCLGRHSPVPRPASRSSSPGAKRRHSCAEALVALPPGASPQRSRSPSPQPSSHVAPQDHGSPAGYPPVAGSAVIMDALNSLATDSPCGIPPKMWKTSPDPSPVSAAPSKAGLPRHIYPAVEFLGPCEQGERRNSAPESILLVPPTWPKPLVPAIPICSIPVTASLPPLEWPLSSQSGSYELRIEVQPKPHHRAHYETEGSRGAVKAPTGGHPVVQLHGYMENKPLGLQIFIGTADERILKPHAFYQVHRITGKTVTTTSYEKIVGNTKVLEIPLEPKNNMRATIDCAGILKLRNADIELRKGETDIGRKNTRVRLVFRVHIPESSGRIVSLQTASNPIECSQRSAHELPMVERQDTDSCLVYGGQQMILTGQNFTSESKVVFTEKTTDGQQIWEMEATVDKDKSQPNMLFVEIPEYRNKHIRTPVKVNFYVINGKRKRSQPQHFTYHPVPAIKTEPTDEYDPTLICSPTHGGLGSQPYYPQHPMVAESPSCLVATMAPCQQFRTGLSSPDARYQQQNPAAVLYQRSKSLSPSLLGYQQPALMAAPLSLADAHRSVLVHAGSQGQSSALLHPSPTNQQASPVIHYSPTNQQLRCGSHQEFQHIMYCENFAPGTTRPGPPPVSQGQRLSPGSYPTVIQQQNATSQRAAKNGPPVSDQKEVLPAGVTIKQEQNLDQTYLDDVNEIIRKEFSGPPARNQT
inactive: [1] -0.063 | [2] 0.097 | [3] 0.077 | [4] 0.023 | [5] 0.021

NUMA1 (UniProt Q14980)
inactive: [1] 0.027 | [2] -0.05 | [3] -0.009 | [4] 0.022 | [5] 0.014
